Results filed as inconclusive are left out. Activity calls are given as the source filed them. Unless noted, the call rests on the fitted dose curve; in most records, active means well fitted curve in the direction sought with a large enough effect in the repeat runs; inconclusive means weak or mixed curves; inactive means no such curve, though single readings can be large; an effect the other way counts as inactive or inconclusive.
Legend:
[1] = qHTS assay to identify small molecule antagonists of the peroxisome proliferator-activated receptor delta (PPARd) signaling pathway - cell viability counter screen (AID 743213); further: nearly all actives have a fitted effect of over 50% in size
How it was run: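 Luminescence from CellTiter-Glo, added after the bla read and incubated 30 min at room temperature, gives viability of HEK293H PPARd-bla cells exposed to compounds for 17 h at 37 C with 300 nM L165041.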

[2] = target: Bile acid receptor (Homo sapiens) (UniProt Q96RI1); test: qHTS assay to identify small molecule antagonists of the farnesoid-X-receptor (FXR) signaling pathway (AID 743217; active means well fitted inhibition curve with a large enough effect in the signal ratio in the repeat runs, not every such curve was filed as active; the % refers to the signal ratio)
How it was run: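 FRET fluorescence after 2 h room-temperature LiveBLAzer loading gives the readout. Prior step: FXR-bla HEK 293T cells, seeded and incubated 5 h, received test compounds plus 50 uM final CDCA for 16 h at 37 °C.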

[3] = target: Bile acid receptor (Homo sapiens) (UniProt Q96RI1); test: qHTS assay to identify small molecule agonists of the farnesoid-X-receptor (FXR) signaling pathway (AID 743220; active means well fitted activation curve with a large enough effect in the signal ratio in the repeat runs, not every such curve was filed as active; the % refers to the signal ratio)
How it was run: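 FXR-UAS-bla HEK 293T cells carrying a UAS-driven beta-lactamase reporter were plated for 5 h at 37C/5% CO2, then exposed to DMSO-dissolved Tox21 10K compounds for 16 h at 37C. A LiveBLAzer B/G FRET substrate was loaded for 2 h at room temperature before fluorescence reading.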

[4] = qHTS assay to identify small molecule antagonists of the farnesoid-X-receptor (FXR) signaling pathway - cell viability counter screen (AID 743221; active means well fitted cell-killing curve with a large enough effect in the repeat runs, not every such curve was filed as active; further: nearly all actives have a fitted effect of over 50% in size)
How it was run: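 Cytotoxicity counter screen run in the FXR-bla reporter wells: HEK 293T cells exposed to compound with 50 uM (final) chenodeoxycholic acid for 16 h, 37 C, then viability measured by CellTiter-Glo luminescence after 30 min, room temperature.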

[5] = target: Vitamin D3 receptor (Homo sapiens) (UniProt P11473); test: qHTS assay to identify small molecule agonists of the vitamin D receptor (VDR) signaling pathway (AID 743222; calls by dose curve)
How it was run: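 Following 4 h attachment at 37C, VDR-bla cells (2,000 per well) received DMSO-dissolved compounds or controls. After 16 h incubation, LiveBLAzer B/G FRET substrate was added and fluorescence read 2 h later at room temperature.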

[6] = target: Vitamin D3 receptor (Homo sapiens) (UniProt P11473); test: qHTS assay to identify small molecule antagonists of the vitamin D receptor (VDR) signaling pathway (AID 743223; active means well fitted inhibition curve with a large enough effect in the signal ratio in the repeat runs, not every such curve was filed as active; the % refers to the signal ratio)
How it was run: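 Antagonist mode: compound added to VDR-bla cells alongside agonist 1alpha,25-dihydroxyvitamin D3 (3 nM final), incubation 16 h at 37C. Read-out is LiveBLAzer FRET fluorescence, 2 h at room temperature.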

[7] = target: Peroxisome proliferator-activated receptor delta (Homo sapiens) (UniProt Q03181); test: qHTS assay to identify small molecule agonists of the peroxisome proliferator-activated receptor delta (PPARd) signaling pathway (AID 743212; calls by dose curve)
How it was run: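 Tox21 library screened in GeneBLAzer PPARd UAS-bla HEK293H cells. After compound treatment at 37 C, a FRET-based beta-lactamase substrate was applied for 2 h and fluorescence recorded.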

[8] = qHTS assay to identify small molecule agonists of the farnesoid-X-receptor (FXR) signaling pathway - cell viability counter screen (AID 743218); further: nearly all actives have a fitted effect of over 45% in size
How it was run: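 Readout: CellTiter-Glo luminescence, 30 min RT, multiplexed after the FXR-bla FRET reading. HEK 293T FXR-UAS-bla cells received compound 5 h post-plating and were incubated 16 h at 37 C.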

[9] = target: Peroxisome proliferator-activated receptor delta (Homo sapiens) (UniProt Q03181); test: qHTS assay to identify small molecule antagonists of the peroxisome proliferator-activated receptor delta (PPARd) signaling pathway (AID 743215; active means well fitted inhibition curve with a large enough effect in the signal ratio in the repeat runs, not every such curve was filed as active; the % refers to the signal ratio;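 further: cells stimulated with agonist L165041 at 300 nM final during compound exposure; series mostly up to about 62 µM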)
How it was run: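 Fluorescence from cleaved LiveBLAzer B/G FRET substrate (2 h, room temperature) reports PPARd-driven beta-lactamase in HEK293H UAS-bla cells. Cells had been treated 17 h at 37 C with compound plus 300 nM final L165041.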

Measured: Potency

Sequence of Bile acid receptor (Homo sapiens) (Q96RI1 whole entry, looked up): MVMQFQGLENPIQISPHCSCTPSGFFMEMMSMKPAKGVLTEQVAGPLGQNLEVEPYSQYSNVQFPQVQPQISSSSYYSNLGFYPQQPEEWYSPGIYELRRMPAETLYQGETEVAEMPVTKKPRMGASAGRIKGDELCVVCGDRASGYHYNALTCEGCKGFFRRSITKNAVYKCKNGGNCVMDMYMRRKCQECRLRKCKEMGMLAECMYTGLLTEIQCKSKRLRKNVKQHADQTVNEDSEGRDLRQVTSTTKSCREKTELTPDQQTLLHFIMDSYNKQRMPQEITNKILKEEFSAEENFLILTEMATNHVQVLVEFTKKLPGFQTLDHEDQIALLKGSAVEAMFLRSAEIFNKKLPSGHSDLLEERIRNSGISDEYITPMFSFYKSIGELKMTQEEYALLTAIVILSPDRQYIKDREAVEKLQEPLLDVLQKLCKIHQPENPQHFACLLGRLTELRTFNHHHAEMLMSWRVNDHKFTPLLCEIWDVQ
Sequence of Peroxisome proliferator-activated receptor delta (Homo sapiens) (Q03181 whole entry, looked up): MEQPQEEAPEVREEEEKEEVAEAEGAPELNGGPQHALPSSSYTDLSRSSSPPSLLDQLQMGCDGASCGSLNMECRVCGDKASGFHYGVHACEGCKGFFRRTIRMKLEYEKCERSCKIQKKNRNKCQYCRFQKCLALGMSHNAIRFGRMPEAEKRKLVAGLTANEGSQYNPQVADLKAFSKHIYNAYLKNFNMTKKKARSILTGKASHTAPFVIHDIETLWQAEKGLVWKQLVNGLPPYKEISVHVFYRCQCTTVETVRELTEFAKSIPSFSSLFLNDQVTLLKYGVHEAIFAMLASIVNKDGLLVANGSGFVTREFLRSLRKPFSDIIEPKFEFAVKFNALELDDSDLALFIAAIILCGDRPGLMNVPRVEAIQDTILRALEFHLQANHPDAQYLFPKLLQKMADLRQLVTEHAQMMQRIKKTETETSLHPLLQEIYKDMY
Sequence of Vitamin D3 receptor (Homo sapiens) (P11473 whole entry, looked up): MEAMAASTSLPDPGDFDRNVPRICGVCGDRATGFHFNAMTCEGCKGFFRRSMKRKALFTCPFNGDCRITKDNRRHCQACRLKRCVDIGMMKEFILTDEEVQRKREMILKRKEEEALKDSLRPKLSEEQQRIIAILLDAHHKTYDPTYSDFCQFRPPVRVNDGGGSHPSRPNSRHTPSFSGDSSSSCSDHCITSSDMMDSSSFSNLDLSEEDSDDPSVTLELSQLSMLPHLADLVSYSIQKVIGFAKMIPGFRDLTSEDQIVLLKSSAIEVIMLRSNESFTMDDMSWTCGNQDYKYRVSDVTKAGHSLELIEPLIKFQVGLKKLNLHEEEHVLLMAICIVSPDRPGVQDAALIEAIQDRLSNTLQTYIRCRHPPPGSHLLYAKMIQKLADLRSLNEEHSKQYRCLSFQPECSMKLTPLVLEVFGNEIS

C=C1CC/C=C(\C)CC[C@@H]2[C@@H]1CC2(C)C
not listed: [7] | [8] | [9]
inactive: all other assays above

CC(=O)Nc1cccc(C)c1
inactive: [7] | [1] | [8] | [4] | [6]

CC(C)(C)c1nnc(NS(=O)(=O)c2ccc(N)cc2)s1
inactive: [7] | [9] | [4] | [5]

O=C1c2cccc3c2[C@H](CCC3)CN1[C@@H]1CN2CCC1CC2
not listed: [2] | [3]
inactive: all other assays above

CN(C)CCOCCO
not listed: [1] | [5] | [6]
inactive: all other assays above

CCOC(=O)c1ncn2c1CN(C)C(=O)c1cc(F)ccc1-2
inactive: [1] | [4] | [6]

O=C(OCc1ccccc1)C(=O)OCc1ccccc1
not listed: [2] | [3] | [8]
inactive: all other assays above

CC1(CO)CN(c2ccccc2)NC1=O (configuration not stated)
inactive: [1] | [9] | [6]

NS(=O)(=O)c1cc2c(cc1Cl)CN(C1CCCCC1)C2=O
not listed: [5] | [7] | [9]
inactive: all other assays above

CCCCNc1ccc(C(=O)OCCN(C)C)cc1
not listed: [2] | [3] | [8]
inactive: all other assays above

COc1ccc(S(=O)(=O)N2c3ccc(Cl)cc3[C@@](O)(c3ccccc3Cl)[C@H]2C(=O)N2CCC[C@@H]2C(N)=O)cc1OC
not listed: [2] | [3]
inactive: all other assays above

C[C@H](CCC(=O)O)[C@H]1CC[C@H]2[C@@H]3C(=O)C[C@@H]4CC(=O)CC[C@]4(C)[C@H]3CC(=O)[C@]12C
not listed: [2] | [3]
inactive: all other assays above

OCCC(F)(F)C(F)(F)C(F)(F)C(F)(F)C(F)(F)C(F)(F)C(F)(F)C(F)(F)F
inactive: [1] | [8] | [4] | [5] | [6]

CCCCC(CC)COCCO (configuration not stated)
inactive: [7] | [1] | [9] | [4] | [6]

CCCN1C[C@H](CSC)C[C@@H]2c3cccc4[nH]cc(c34)C[C@H]21
inactive: [7] | [9] | [4] | [5] | [6]

Cc1ccccc1OCC(O)CO (configuration not stated)
not listed: [2] | [3] | [5]
inactive: all other assays above

O=C(OCC(COC(=O)c1cccnc1)(COC(=O)c1cccnc1)COC(=O)c1cccnc1)c1cccnc1
not listed: [2] | [3] | [5]
inactive: all other assays above

COc1ccc2c(c1OC)C(=O)O[C@@H]2[C@H]1c2c(cc3c(c2OC)OCO3)CCN1C
inactive: [7] | [8] | [4] | [5]

O=C(O)C(=O)Cc1ccccc1
not listed: [2] | [3] | [7]
inactive: all other assays above

CCCOC(=O)C(C)O (configuration not stated)
not listed: [1] | [5] | [9]
inactive: all other assays above

CCCCCCCCCC(C)=O
inactive: [7] | [9] | [8] | [4] | [6]

Oc1cn2c(n1)Nc1ccc(Cl)c(Cl)c1C2
not listed: [2] | [3]
inactive: all other assays above

COCCOC(=O)C1=C(C)NC(C)=C(C(=O)OC(C)C)C1c1cccc([N+](=O)[O-])c1 (configuration not stated)
inactive: [7] | [9] | [4] | [6]

CCCCNC1CC(C)(C)NC(C)(C)C1
inactive: [7] | [9] | [8] | [4] | [6]

COCCc1ccc(OCC2CO2)cc1 (configuration not stated)
not listed: [2] | [3] | [8]
inactive: all other assays above

NC(CO)C(=O)NNCc1ccc(O)c(O)c1O (configuration not stated)
not listed: [1] | [5]
inactive: all other assays above

C[C@@H]1O[C@@H](O[C@@H]2[C@@H](O)[C@H](OCCc3ccc(O)c(O)c3)O[C@H](CO[C@@H]3O[C@H](CO)[C@@H](O)[C@H](O)[C@H]3O)[C@H]2OC(=O)/C=C/c2ccc(O)c(O)c2)[C@H](O)[C@H](O)[C@H]1O
inactive: [9] | [8] | [4] | [5] | [6]

O=P(O)(O)OP(=O)(O)O
inactive: [1] | [4] | [5] | [6]

Cc1c(I)c(=O)n(-c2ccccc2)n1C
inactive: [1] | [9] | [8] | [4]

CC(C)c1ccc2cc(C(C)C)ccc2c1
inactive: [1] | [8] | [4] | [6]

CC(C)C[C@H](NC(=O)CNC(=O)[C@H](Cc1ccc(O)cc1)NC(=O)[C@H](CO)NC(=O)[C@H](Cc1c[nH]c2ccccc12)NC(=O)[C@H](Cc1cnc[nH]1)NC(=O)[C@@H]1CCC(=O)N1)C(=O)N[C@@H](CCCN=C(N)N)C(=O)N1CCC[C@H]1C(=O)NCC(N)=O (stereo in doubt)
inactive: [7] | [1] | [2] | [4] | [6]

COC(=O)CCCCCCCC(=O)OC
inactive: [1] | [8] | [4] | [5] | [6]

NS(=O)(=O)c1ccc(NC(=O)CCC(=O)O)cc1
not listed: [6] | [9]
inactive: all other assays above

From PubChem BioAssay (Tox21)
